# Cruzain Triton = cruzain (T. cruzi) inhibition with detergent | P25779 | purified cruzain, Z-FR-AMC fluorescence, 0.01% Triton | Potency, µM, without a hit: max response, negative = inhibition, most hits filed as inhibitors | 200,000 compounds, 0.43% hits | AID 1478;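 also: plate controls were neutral wells for no effect and buffer without enzyme for full effect; nearly all actives have a fitted effect of over 40% in size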
# Target sequence (P25779 123-467 limits assumed): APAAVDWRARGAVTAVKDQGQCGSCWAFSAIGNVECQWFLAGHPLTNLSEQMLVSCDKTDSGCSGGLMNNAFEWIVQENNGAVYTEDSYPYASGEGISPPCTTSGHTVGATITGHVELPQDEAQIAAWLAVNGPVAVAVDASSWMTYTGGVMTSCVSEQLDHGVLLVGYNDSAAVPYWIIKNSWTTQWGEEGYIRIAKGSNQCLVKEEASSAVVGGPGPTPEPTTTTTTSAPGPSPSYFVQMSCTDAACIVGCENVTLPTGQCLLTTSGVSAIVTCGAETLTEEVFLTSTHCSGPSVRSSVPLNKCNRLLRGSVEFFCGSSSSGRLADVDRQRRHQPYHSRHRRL
#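 Detergent-containing arm of a paired screen for aggregation-based inhibition: 0.01% Triton X-100 present. Cruzain at 1.5 nM cleaved 2 uM Z-FR-AMC at pH 5.5 with 5 mM DTT; AMC fluorescence gain over 60 s measured activity.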
# Cruzain noTriton = cruzain (T. cruzi) inhibition without detergent. P25779. AID 1476. Potency, µM, for inactives: max response, negative = inhibition, most hits filed as inhibitors. purified cruzain, Z-FR-AMC fluorescence, no detergent. 200,000 compounds, 2.3% hits;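 also: plate controls were enzyme without inhibitor for no effect and buffer without enzyme for full effect; nearly all actives have a fitted effect of over 40% in size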
#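 Purified cruzain at 1.5 nM, pre-incubated 15 min with compound at room temperature in 100 mM sodium acetate pH 5.5, 5 mM DTT, 0.00005% Triton X-100. Reaction started with 2 uM Z-FR-AMC; AMC fluorescence increase over 60 s gives rate.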
# * = called active by the depositor; u = inconclusive. Hits are enriched below; roughly 2.5% of the tested compounds scored in any of these assays. Calls follow the shape of the dose curve; as a rule, active = well fitted curve in the direction sought with a large enough effect; inconclusive = small, poorly fitted or top-dose-only effect, or another doubt; inactive = no such curve, though single readings can be large; an effect the other way counts as inactive or inconclusive. Potency is read from the fitted curve at half-maximal effect.
SMILES,Cruzain Triton,Cruzain noTriton
CN1CCN(c2ncc3nc(-c4cccc(C#N)c4)c(=O)n(C)c3n2)CC1,18µM*,u
O=C(Nc1ccccc1)Nc1nnc(CSCc2ccccc2Cl)s1,-3%,u
C=C(C)Cn1c(SCC(=O)N/N=C/c2c(O)ccc3ccccc23)nc2ccccc2c1=O,-5%,16µM*
O=C(c1ccc(F)cc1)n1nc(-c2cccnc2)nc1NCc1ccc(F)cc1,-7%,-17%
CCOC(=O)C1CCN(S(=O)(=O)c2cc(-c3onc(C)c3C)ccc2OC)CC1,-1%,u
CCOC(=O)c1cc(-c2ccccc2)sc1NC(=O)CN1C(=O)NC(CC)(c2ccc(F)cc2)C1=O (stereo unspecified),1%,10µM*
Cc1ccc(NC(=O)c2nnn(Cc3ccccc3)c2N)cc1C,0%,-7%
COc1ccc(CNC(=O)Cc2ccc(NC(=O)N3CCSc4ncccc43)cc2)cc1OC,-7%,-3%
O=C(CSc1nc2c(sc3ccccc32)c(=O)n1CCc1ccccc1)NCc1ccco1,0%,5µM*
CN(C)S(=O)(=O)c1ccc(C(=O)Nc2nnc(Cc3ccccc3)s2)cc1,3%,-24%
COc1ccc(OC(=O)c2cn(-c3cccc(OC)c3)c(=O)c3ccccc23)cc1,-2%,2%
COc1ccccc1Nc1sc(C(=O)c2ccc(C)cc2C)c(N)c1S(=O)(=O)c1ccccc1,-1%,7.9µM*
CCc1nnc(NC(=O)CN2C(=O)/C(=C/c3cc(OC)c(OC)c(OC)c3)SC2=S)s1,u,9%
CSc1nnc(-c2ccco2)c(-c2ccco2)n1,14µM*,13µM*
O=C(Cn1ccc2cc(S(=O)(=O)N3CCCCCC3)ccc21)NCCc1ccccc1Cl,-4%,9%
S=C(Nc1ccccc1)Nc1nc2ccccc2n1CCOc1ccc(Br)cc1,3%,7.9µM*
CC1=C(/C=C/C(=C/C=C/C(C)=C/C(=O)O)c2ccc(C)cc2)C(C)(C)CCC1,-10%,u
CNC1C(O)[C@@H]2OC(O[C@@H]3C(O)C(O)C(N)C[C@H]3N)C(N)C[C@H]2O[C@H]1O[C@@H]1OC(CO)C(N)C(O)C1O (stereo partly specified),-1%,2%
Nc1cc(C(=O)OCC(=O)NC(c2ccccc2)c2ccccc2)ccc1Cl,-1%,25µM*
CCc1cc2ccc(OC)cc2nc1SCC(=O)Nc1cc(C)on1,7%,10µM*
C=CCOC[C@@H]1CN2[C@H](c3ccc(Br)cc3)[C@@H](C)CC[C@H]2C(=O)O1,0%,8%
CCCc1ccc(-c2cc(C(=O)NCCc3ccc(S(N)(=O)=O)cc3)c3ccccc3n2)cc1,-16%,3%
Cc1ccc(CN2CCSc3ccc(C(=O)NCc4ccc(OC(C)C)cc4)cc32)cc1,-5%,3%
C=CCn1c(=O)c2ccccc2n2c(SCC(=O)NCCc3ccccc3)nnc12,0%,-9%
CC1CCc2c(sc(NC(=O)C3c4ccccc4Oc4ccccc43)c2C(N)=O)C1 (stereo unspecified),-6%,25µM*
SMILES,Cruzain Triton,Cruzain noTriton
O=C(O)[C@@H]1[C@@H](C(=O)Nc2ccccc2)[C@@H]2C=C[C@@H]1O2,4%,13%
COC(=O)c1c(NC(=O)COC(=O)[C@@H](NS(=O)(=O)c2cccc(Cl)c2)C(C)C)sc2c1CCC2,-10%,16µM*
Cc1nn(-c2ccccc2)c(N2CCCC2)c1/C=N/NC(=O)c1cc(-c2ccccn2)nc2ccccc12,-6%,6%
COc1ccc(Cl)cc1-n1c(/C=C/c2cccc3ccccc23)nc2ccccc2c1=O,0%,32µM*
Cc1nnc(SCc2nc3ccccc3s2)n1-c1ccccc1,-2%,20µM*
Cc1ccccc1CN1C(=O)C2(c3ccccc31)N(c1ccccc1)C(=O)CS2(=O)=O (stereo unspecified),2%,-29%
CN1CCN(CCCN)CC1,2%,-1%
CCOc1ccc(-c2nnc(SCC(=O)Nc3cccc(Cl)c3C)o2)cc1,-6%,u
O=C(COC(=O)CSc1cc(Cl)ccc1Cl)Nc1ncc(C(F)(F)F)cc1Cl,-23%,-6%
CCc1ccc(C(=O)c2cnc3ccc(C)cc3c2S(=O)(=O)c2ccc(OC)cc2)cc1,-2%,-11%
COc1ccccc1-c1nc(C#N)c(N2CCN(c3cccc(Cl)c3)CC2)o1,22µM*,u
COc1ccc(NC(=O)c2c(F)cccc2F)cc1S(=O)(=O)Nc1ccc(Br)cc1,-3%,16µM*
Cc1ccc(NC(=O)Cn2c(=O)n(-c3ccccc3)c(=O)c3ccc(C(=O)NCc4ccc5c(c4)OCO5)cc32)cc1,-3%,-1%
Cn1cccc1C(=O)N1CCC2(CCCN(c3ccncc3)C2)CC1,1%,-7%
O=C(O)NCC1CCCCC1 (tested in a mixture with another compound),2%,-10%
C#CCCCCCCCCCCCC(=O)CC(O)COC(C)=O (stereo unspecified),0%,6%
CCOC(=O)C1=C(CSc2nc(-c3ccccc3)ccc2C#N)OC(N)=C(C#N)C1c1ccccc1 (stereo unspecified),-2%,25µM*
COc1ccc(N2CCN(CCCNC(=O)c3nnc(Cc4ccccc4Cl)o3)CC2)cc1,-2%,13%
O=C(Cc1ccccc1)Nc1nnc(-c2cccc([N+](=O)[O-])c2)s1,-1%,16µM*
CN1CCN(c2ncc3ncc(=O)n(CCC#N)c3n2)CC1,-7%,-18%
CCCCC[C@H](O)/C=C/[C@@H]1[C@@H](C/C=C\CCCC(=O)OC)[C@@H](O)C[C@H]1O,25µM*,u
CCOc1cccc(NC(=O)c2sc3nc(-c4ccc(F)cc4)ccc3c2N)c1,-12%,-27%
C[C@]12CCC(=O)C=C1CCC1C2C(=O)C[C@]2(C)C1CC[C@]2(O)C(=O)CO (stereo partly specified),3%,-3%
Cc1cccc(NC(=O)CSc2nnc([C@@H](N)Cc3c[nH]c4ccccc34)o2)c1C,13µM*,13µM*
COc1ccc(-c2cc3ccc(O)c(CN4CCOCC4)c3oc2=O)cc1OC,4%,1%
SMILES,Cruzain Triton,Cruzain noTriton
Cc1ccc(CNC(=O)CN2C(=O)CSc3ccc(S(=O)(=O)N4CCCC4)cc32)cc1,-3%,-8%
O=C(c1cnn(-c2ccc(F)cc2)c1-n1cccc1)N1CCN(c2cccc(Cl)c2)CC1,-3%,-14%
COc1ccc(-c2nnc3sc(-c4ccccc4OC)nn23)cc1,0%,u
O=C(c1cc(-c2cccnc2)nc2ccccc12)N1CCCc2ccccc21,-10%,-9%
O=C(Nc1ccc(Cl)cc1)c1ccc2c(c1)N(Cc1ccccc1)CCS2,-11%,32µM*
COc1ccc(C)cc1NC(=O)c1ccc(N(C)S(C)(=O)=O)cc1,-9%,-5%
Cc1ccc(S(=O)(=O)N(CC(=O)Nc2ccc(Cl)c([N+](=O)[O-])c2)C2CCCCC2)cc1,-6%,13µM*
O=[N+]([O-])c1cccc(C2Nc3cccc4cccc(c34)N2)c1,-9%,u
CCn1c(=O)c2sccc2n2c(CCC(=O)Nc3ccc(F)cc3)nnc12,-2%,3%
Cc1ccc(Cn2cc(/C=C(/C#N)C(=O)Nc3cccc(Cl)c3)c3ccccc32)cc1,-3%,7.9µM*
Cc1cccc2cc(C#N)c(SCC(=O)N3CC(=O)Nc4ccccc43)nc12,-3%,25µM*
COc1ccc(Cn2c(=O)c3oc4ccccc4c3n(Cc3cccc(C)c3)c2=O)cc1,-1%,-2%
CCn1c2ccccc2c2cc(NC(=O)c3cc(OC)cc(OC)c3)ccc21,-6%,u
CC(=O)COC(=O)CNC(=O)c1ccc(Br)cc1,-24%,-24%
CCCCNc1nc(C)nc2c1nc(-c1ccccc1)n2CCCN1CCCCC1C (stereo unspecified),-1%,-6%
COCc1c(Br)c(C)nc(OCC(=O)N/N=C/c2cc(C)n(-c3ccc([N+](=O)[O-])cc3)c2C)c1C#N,-3%,32µM*
